# Shown are actives, neighbours in structure and some others; about 5% of the full set was active somewhere.
# ALR inh = inhibitors of human ALR sulfhydryl oxidase, primary screen, biochemical, H2O2 detection, HRP-luminol luminescence, single point; purified ALR, DTT oxidation; inhibition, % (concentration not given with the values); hit rate 3.8% among 290,000; AID 485317, 2010;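 active = mean replicate inhibition above about 79%, with every replicate also reaching it, limit read from the data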
# Target sequence (P55789 whole entry, looked up): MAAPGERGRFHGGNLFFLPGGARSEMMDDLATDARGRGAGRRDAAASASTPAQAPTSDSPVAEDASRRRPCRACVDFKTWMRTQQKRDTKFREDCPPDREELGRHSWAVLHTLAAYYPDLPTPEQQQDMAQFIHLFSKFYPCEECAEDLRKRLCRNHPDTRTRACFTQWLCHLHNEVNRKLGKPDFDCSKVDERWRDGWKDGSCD
# CHT block = inhibitors of human choline transporter CHT. High affinity choline transporter 1 (Homo sapiens), Q9GZV3. CHT-expressing cells, membrane potential dye, choline response; hits give low values. B-score at 10 µM. hit rate 0.86% among 310,000. AID 488975, 2010;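 active = B-score over 3 SD under the library average, and starting fluorescence ratio not unusually high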;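 note: choline stimulus applied at its EC90 after an EC20 pre-addition; B-score computed on integrated fluorescence ratio after choline addition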
# CHT PAM = CHT positive allosteric modulators, primary screen, cell-based, membrane potential dye, choline EC20 | High affinity choline transporter 1 (Homo sapiens), Q9GZV3 | CHT-expressing cells; hits give high values; LV-AA mutant CHT in HEK293 cells | B-score at 10 µM | hit rate 0.49% among 310,000 | AID 488977, 2010;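 active = initial fluorescence not abnormally high and integrated response B-score, plate-corrected, over 3 SD above library mean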
# AI-2 QS mod = Vibrio harveyi AI-2 quorum sensing modulators, primary screen, JMH597 strain, luminescence/OD600 ratio; Vibrio harveyi JMH597 AI-2 luminescence/OD600 ratio, 9 h; hits give low values; strain lacks LuxN and CqsS sensors; 0 = neutral-control median; activity change, % at 7.5 µM; hit rate 0.4% among 300,000; AID 2094, 2009; in the data active = activity change below about -75%, passing the limit was not always enough;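 note: luminescence divided by OD600 gain over 9 h not by final OD600 alone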
# PREPL inh = PREPL enzyme inhibitors, primary screen, biochemical, fluorescence polarization. inhibition, % at 5.96 µM. Prolyl endopeptidase-like (Homo sapiens), Q4J6C6. hit rate 0.68% among 320,000. AID 2751, 2010. recombinant PREPL, fluorescence polarization activity-based probe; in the data active = inhibition above about 43%;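 note: 0% = enzyme with DMSO and 100% = wells lacking enzyme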
# CHT activ conf = CHT activators, confirmation, cell-based, membrane potential dye, duplicate; hit rate 91% among 2,500; CHT-expressing cells, membrane potential dye fluorescence (FDSS); % of choline EC20–EC90 response window; HEK293 expressing CHT LV-AA mutant; choline added at its EC20; shares compounds with CHT PAM; AID 504833, 2011; activation, % at 10 µM;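 active = primary screen active, with duplicate mean activation above negative control mean plus 3 SD, cut at about 11% in these data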
# HEK293 MP dye = membrane potential response in parental HEK293 cells, counter-screen for CHT activator project, cell-based, membrane potential dye. shares compounds with CHT PAM. membrane potential dye fluorescence (FDSS); measured after EC20 choline addition. ratio readout change at 10 µM, hits read low. hit rate 62% among 2,500;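 active = duplicate-averaged ratio beyond 3 SD from buffer wells, up or down, though filed actives are nearly all decreases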
# Active calls of the source: *; i = inactive; ? = inconclusive; · = not tested or not shown.
SMILES,ALR inh,CHT block,CHT PAM,AI-2 QS mod,PREPL inh,CHT activ conf,HEK293 MP dye
Cc1oc(-c2ccc(Cl)cc2)nc1CN1CCC(C(=O)NCCCN2CCCC(C)C2)CC1 (stereo unspecified),2.3,i,i,13.9,40.6,54.8*,-28*
CC1(C)Cc2c(sc3nc(NCCN4CCOCC4)n4ncnc4c23)CO1,-0.1,i,6.46*,18.2,0.0,62.2*,-61.8*
COc1ccc(C2=Nn3c([n+](C)c4ccccc43)SC2)cc1,66.5,i,10.9*,7.2,28.6,56.8*,-47.8*
COc1ccccc1N(C(=O)c1ccco1)C(C(=O)NC1CCCC1)c1cccs1 (stereo unspecified),-3.6,i,11.1*,0.8,17.6,22.7*,i
O=C(O)CNC(=O)c1cccc(C(F)(F)F)c1,-2.7,i,i,-6.2,-0.3,·,·
CC(C)(C)OC(=O)CNC(=O)c1[nH]cnc1C(=O)N[C@@H](Cc1ccccc1)C(=O)OC(C)(C)C,-10.0,i,i,15.7,-0.9,·,·
CN(Cc1cccc(F)c1)C(=O)C(c1ccccc1)c1ccccc1,2.6,i,6.46*,7.4,·,6.4,i
COc1ccc(OC)c(NC(=O)CCN2CCN(Cc3ccccc3)CC2)c1,-51.6,i,i,23.4,9.3,·,·
CC1(c2ccccc2)NC(=O)N(CC(=O)Nc2ccc(C(N)=O)cc2)C1=O (stereo unspecified),0.7,i,i,2.8,-6.7,·,·
O=C(c1nn(Cc2ccccc2)c(=O)c2ccccc12)N1CCN(c2ccccn2)CC1,-22.2,i,7.56*,15.0,4.7,25.6*,i
CC1CCN(C(=O)CCNS(=O)(=O)c2ccc(Cl)cc2)CC1,1.2,i,i,1.7,5.7,·,·
COc1ccc(CNC(=O)C(c2cccs2)N(Cc2ccco2)C(=O)Cc2cccs2)cc1 (stereo unspecified),-15.1,i,6.6*,19.5,-3.7,25.9*,i
CC1CCCC(C)N1C(=O)COC(=O)CNC(=O)c1ccc(Cl)cc1Cl (stereo unspecified),0.3,i,i,6.2,7.0,·,·
CC1CCN(CCCNc2cc(NCCO)c([N+](=O)[O-])c3nonc23)CC1,-20.7,i,i,18.4,0.7,31.4*,-62*
CC(=O)c1cccc(NC(=O)c2ccoc2C)c1,0.5,i,i,18.3,-6.3,·,·
Cc1ccc(C#CC[N+]2(CC#Cc3ccc(C)cc3)CCCCC2)cc1,-34.0,i,8.71*,18.1,0.2,18.4*,i
CCOC(=O)c1cc2c(=O)n3ccccc3nc2n(CC2CCCO2)c1=NC(=O)/C=C/c1ccccc1 (stereo unspecified),-9.6,i,i,·,7.8,14.8*,i
Cc1cccn2c1nc(=S)n2C(=O)c1ccco1,·,i,i,2.0,-0.9,26.7*,-20.9*
CCc1cc(=O)oc2cc(C)cc(OCC(=O)N3CCC(C(=O)O)CC3)c12,-13.1,i,i,21.8,15.3,·,·
COc1ccc(Cl)cc1C(=O)Nc1ccncc1,-8.9,i,i,9.6,0.5,59.9*,-42.1*
CN(Cc1c(F)cccc1Cl)C(=O)CNC(=O)c1cccs1,-0.4,i,i,6.1,2.7,·,·
Cn1c(-c2ccccn2)[n+](C)c2ccccc21,7.2,i,i,22.4,-5.1,44.0*,-36.9*
COC(=O)C1=C(C)NC(=O)/C1=C\c1cc(C)n(-c2c(C)cccc2C)c1C,-4.1,i,i,30.0,17.3,15.8*,i
Cc1cccc(Cn2c(C)nc3c(N)c(C)c(C)cc32)c1,9.7,i,i,20.4,1.8,·,·
O=[N+]([O-])c1ccccc1N(CC1CO1)S(=O)(=O)c1ccccc1 (stereo unspecified),-4.3,i,i,7.0,-4.1,·,·
SMILES,ALR inh,CHT block,CHT PAM,AI-2 QS mod,PREPL inh,CHT activ conf,HEK293 MP dye
Cc1nnc2ccc(N3CCN(c4ccccn4)CC3)nn12,-13.1,i,7.23*,16.4,8.7,52.7*,-51.2*
CCOC(=O)N1CCN(c2cc(NCCC(=O)O)c3c4c(onc24)-c2ccccc2C3=O)CC1,?,i,i,·,20.8,25.7*,-60.1*
COc1ccc(C2c3[nH]c4ccccc4c3C[C@H]3C(=O)N(CCCO)CC(=O)N23)cc1OC (stereo partly specified),-9.6,i,i,5.5,-2.5,·,·
CCOC(=O)C1C(C)N=C2SCC(=O)N2C1c1cccc(Br)c1 (stereo unspecified),-4.6,i,i,13.4,-22.9,6.4,i
COc1cc(NC(=O)c2c(-c3ccccc3Cl)noc2C)c2ncccc2c1,-7.7,i,7.83*,16.0,-3.4,7.6,i
CC1(C)Cc2c(sc3c2C2=NCCN2C=N3)CS1,-28.2,i,9.49*,10.8,8.9,33.9*,-62.1*
COc1ccccc1N(Cc1ccccc1)S(=O)(=O)c1cccc(C(=O)O)c1,2.5,i,i,19.6,-1.9,·,·
O=C1N[C@H](Cc2ccccc2)COC(=O)[C@@H](Cc2ccc(F)cc2)CC/C=C/C[C@H]1CC(=O)N(CCO)Cc1ccccc1,-3.7,·,·,·,30.4,·,·
Cc1ccccc1-c1nc(CN2CCC(C(=O)NCCCN3CCOCC3)CC2)c(C)o1,1.0,i,i,10.5,29.9,40.1*,-25.9*
O=[N+]([O-])c1cccc(S(=O)(=O)N2CCN(c3ccccn3)CC2)c1,-4.6,i,i,-6.1,10.5,·,·
CS(=O)(=O)C1=NSC2=NC(=O)/C(=C\c3ccc(OC(=O)c4ccco4)cc3)C(=N)N21,5.7,i,i,15.5,26.6,·,·
COc1ccc2nc(NC(=O)CSc3nc4ccccc4o3)sc2c1,47.4,i,i,15.7,11.0,·,·
Cc1n(C)c2cc(Cl)ccc2[n+]1Cc1ccccc1,-12.9,i,9.3*,1.1,13.3,65.1*,-44.2*
